Source: the supplement of paper PMC3334620
In all, about 33,000 sequences were measured (“E-score (-0.5 to 0.5)”: median about -0.0034, highest 2% from about 0.25 on). This excerpt belongs to a sample that is enriched for the highest values.

target: T1, Yap3 (UniProt P38749); assay: PBM E-score (8-mer binding enrichment) (E-score (-0.5 to 0.5)); higher = stronger / more preferred TF binding; conditions: protein concentration: 100 nM; construct: GST-full length
T1 sequence: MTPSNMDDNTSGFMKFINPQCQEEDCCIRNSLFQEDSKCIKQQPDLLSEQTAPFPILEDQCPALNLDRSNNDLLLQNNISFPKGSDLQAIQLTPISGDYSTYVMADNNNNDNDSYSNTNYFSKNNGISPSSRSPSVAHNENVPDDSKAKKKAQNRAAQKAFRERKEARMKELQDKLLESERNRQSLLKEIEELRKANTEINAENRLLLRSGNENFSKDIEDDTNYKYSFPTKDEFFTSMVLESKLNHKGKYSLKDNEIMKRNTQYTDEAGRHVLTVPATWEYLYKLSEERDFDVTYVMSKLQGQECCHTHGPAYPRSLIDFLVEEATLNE
Method in brief: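 Each ungapped eight-base word and its reverse complement, pooled, received an E-score from the Universal PBM Analysis Suite. Underlying scans, normalised with masliner, recorded fluorescent anti-GST bound to GST-tagged yeast transcription factors. These were applied at about 100-200 nM to universal all-10-mer Agilent arrays double-stranded by primer extension.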

Row | Sequence | PBM E-score
1 | TATATATA | 0.304
2 | AATCGAAG | 0.256
3 | GGTTATTA | 0.158
4 | AAAATGGG | -0.0559
5 | CAAATTTA | 0.203
6 | AACCATCC | -0.0788
7 | ATTTCGAA | 0.261
8 | CGAAGTAA | 0.0985
9 | CAATCGGC | -0.0271
10 | GCCCACAA | -0.141
11 | AGTTTGCC | 0.175
12 | GAGAACAA | 0.311
13 | TAAAATCA | 0.142
14 | AACTGGAC | 0.0415
15 | ACGAACCC | -0.133
16 | TAACCCGA | -0.0757
17 | GCGATTAA | 0.216
18 | GATATTCA | 0.0491
19 | GAAAACGA | 0.00196
20 | ACTAATGA | 0.264
21 | CCGATTTA | 0.107
22 | GGCCCAAA | -0.0982

Row | Sequence | PBM E-score
23 | CAAAACGA | 0.133
24 | ACAAGGGG | -0.193
25 | GTATTATA | 0.329
26 | ATTACGCC | 0.0197
27 | ACATAATC | 0.293
28 | CTAGATCC | -0.0756
29 | ATCGCACC | -0.106
30 | ATCGTTTA | 0.135
31 | GTATCTTA | 0.267
32 | TAACGGAA | 0.276
33 | ATGTAAGC | 0.264
34 | CCCCCTAA | -0.291
35 | ACTTTACC | 0.149
36 | AATGTAAA | 0.231
37 | ATGCAGAC | -0.0609
38 | GCAGTGTA | 0.0324
39 | AATGAAAT | 0.21
40 | GCAATGTA | 0.0481
41 | ACACATGT | 0.0237
42 | TAGCGGAA | -0.00131
43 | GTGACTCA | 0.0409
44 | ACTAATTC | 0.178

Row | Sequence | PBM E-score
45 | ATCAGCTG | 0.195
46 | CTACTACA | 0.225
47 | ACTACGTC | -0.0702
48 | GTTGCATA | -0.0298
49 | CTCATTCC | 0.139
50 | ATGATTTA | 0.202
51 | TAACACTA | 0.245
52 | GCAACATA | 0.0566
53 | AGAATAAT | 0.24
54 | GAATAAAA | 0.178
55 | CAGGCAAG | -0.0287
56 | CAGAACTG | 0.157
57 | CTATGGGA | -0.103
58 | AGTGGCCG | -0.119
59 | GATAATTA | 0.251
60 | ATGGGTAG | -0.0623
61 | AATAGTAA | 0.258
62 | CAACGGTG | -0.243
63 | CTCGGAAA | 0.0289
64 | ATTAATTC | 0.3
65 | CTTTGATA | 0.189
66 | AGTACGTG | -0.0755

Row | Sequence | PBM E-score
67 | ACATTTTA | 0.259
68 | AATACAAG | 0.24
69 | ATTACGCA | 0.233
70 | TGATAACA | 0.258
71 | CATAGAAA | 0.268
72 | AGTGAGTG | -0.0641
73 | ACATGTTG | 0.13
74 | ATTGCTCA | -0.00161
75 | AAAATTAG | 0.227
76 | GACGCGCC | -0.119
77 | AAGACAAG | 0.045
78 | TATGGCCA | 0.0682
79 | GCACTATA | 0.0864
80 | GAGGCCAC | -0.223
81 | AAACAGCG | 0.2
82 | AAATTATA | 0.249
83 | CAAAAACG | 0.136
84 | GCAGGTTA | -0.0925
85 | CTAATTTA | 0.19
86 | CCGTGGAA | -0.00863
87 | CGTCCCTA | -0.206
88 | GGCATCGA | -0.125

Row | Sequence | PBM E-score
89 | CTTGTTTA | 0.0644
90 | CTTACGAA | 0.259
91 | GATTAATA | 0.367
92 | GTATGAAA | 0.29
93 | CGAGCATC | 0.00988
94 | ATGCTACC | 0.0357
95 | CCTACCCG | -0.174
96 | CGTAAATA | 0.262
97 | CTTTGATC | -0.0556
98 | CTGCTCCA | -0.0981
99 | CCATTTTA | 0.222
100 | ATAATAGA | 0.184
101 | AACGACAT | 0.202
102 | ATTCGTTC | 0.27
103 | CCGATCAG | -0.00295
104 | TAAAAAAA | 0.0893
105 | AAGCTAAC | 0.0596
106 | GCACTAAA | 0.179
107 | AAAAGGGG | -0.187
108 | AATTTCCA | 0.267
109 | AAATAAGT | 0.145
110 | GTAGAGAA | 0.0971
